According to PubChem BioAssay (NCATS):
Inconclusive results are not listed. Unmarked numbers belong to inactive results. Activity calls are given as the source filed them. The call rests on the fitted dose curve; in most records, active means well fitted inhibition curve with a large enough effect; inconclusive means small, poorly fitted or top-dose-only effect; inactive means flat fitted curve, though single readings scatter.

Tested on: NIH3T3
Test: Cytotoxic Profiling of Annotated Libraries Using Quantitative High-Throughput Screening (AID 1296008); further: nearly all actives have a fitted effect of over 60% in size
Details: Five cell lines viability, CellTiter-Glo ATP luminescence, 48-72 h; max response: active compounds read low
Outline: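 Cytotoxicity was measured as CellTiter-Glo ATP luminescence, read after 10 min at room temperature. Compound treatment of the cells lasted 48 or 72 hr at 37 degrees Celsius in a qHTS format.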
On the % scale 0 is the no-effect control and ±100 the full control effect; potency means the concentration at half of the fitted maximal effect.

SMILES	max response [%]	Potency
O=C(NCc1cccc(O)c1)c1cc2cc(F)ccc2[nH]1	-0.959	–
CC(=O)O[C@@H]1[C@@H](OC(=O)/C=C/c2ccccc2)[C@@H](OC(C)=O)[C@H](O[C@H]2[C@@H]3C=CO[C@@H](O[C@@H]4O[C@H](CO)[C@@H](O)[C@H](O)[C@H]4O)[C@@H]3[C@@]3(CO)O[C@@H]23)O[C@H]1C	-0.931	–
C[C@H](O)[C@H](O)/C=C/c1cccc(O)c1CO	-3.03	–
O=C(NCc1ccc(S(=O)(=O)c2cc(F)cc(F)c2)cc1)c1ccc2nccn2c1	–	0.0461 µM (active)
Cc1ccccc1CN1C2=NCCN2C(=O)C2=C1CCN(Cc1ccccc1)C2	-0.888	–
CC(=O)CCC1=C(C)C(O[C@@H]2O[C@H](CO)[C@@H](O)[C@H](O)[C@H]2O)C(O)CC1(C)C (some centres undefined)	3.13	–
Cc1cc(C)c2c(N)c(C(=O)NCc3ccc(Cl)cc3)sc2n1	-1.38	–
Cc1cc(C)cc(C(=O)NOCCCCCC(=O)NO)c1	–	5.8 µM (active)
CC(C)CC(=O)O[C@@H]1OC=C(CO[C@@H]2O[C@H](CO)[C@@H](O)[C@H](O)[C@H]2O)[C@H]2[C@@H]3O[C@H]3[C@@](O)(CO)[C@@H]12	2.35	–
CC(CO)C1CCC2(C)CC3C(CO)CC(O)C3C(C)(O)C/C=C/12 (centres undefined)	0.217	–
COC(=O)C1=C2Nc3ccccc3C23CCN2CCCC(C(C)O)(C1)C23 (centres undefined)	1.02	–
C/C=C1\[C@H](O[C@@H]2O[C@H](CO)[C@@H](O)[C@H](O)[C@H]2O)OC=C(C(=O)OC)[C@H]1CC(=O)OC[C@H]1O[C@@H](OCCc2ccc(O)cc2)[C@H](O)[C@@H](O)[C@@H]1O	-11.8	–
CC(C)c1nc(-c2ccc(NC(=O)Nc3cccc(C(F)(F)F)c3)c3ccccc23)c2c(N)nccn12	–	8.2 µM (active)
O=C(OC[C@H]1O[C@H](O[C@]2(CO)O[C@H](CO)[C@@H](O)[C@@H]2O)[C@H](O)[C@@H](O)[C@@H]1O)c1ccccc1	4.12	–
C[C@@H]1O[C@@H](O[C@H]2[C@H](O[C@H]3[C@H](O[C@H]4CC[C@@]5(C)C(CC[C@]6(C)C5CC=C5[C@@H]7CC(C)(C)CC[C@]7(C(=O)O[C@@H]7O[C@H](CO)[C@@H](O[C@@H]8O[C@@H](C)[C@H](O)[C@@H](O)[C@H]8O)[C@H](O)[C@H]7O)CC[C@]56C)C4(C)C)OC[C@H](O)[C@@H]3O)O[C@H](CO)[C@@H](O)[C@@H]2O)[C@H](O)[C@H](O)[C@H]1O (some centres undefined)	0.585	–
CN[C@@H]1[C@H](O[C@H]2[C@H](O[C@@H]3[C@@H](O)[C@H](O)[C@@H](N=C(N)N)[C@H](O)[C@H]3N=C(N)N)O[C@@H](C)[C@]2(O)C=O)O[C@@H](CO)[C@H](O)[C@H]1O	-1.39	–
CC(=O)OC1C[C@]2(C)C(O)CC(C)=C[C@H](OC(=O)c3ccc(O)cc3)C2[C@]1(O)C(C)C (some centres undefined)	3.62	–
CON(C)C(=O)[C@H](O)[C@H](Cc1ccccc1)NC(=O)c1cc2cc(Cl)ccc2[nH]1	-9.74	–
CC(=O)OC1/C(C)=C/C(=O)C(OC(C)=O)C(C)(C)/C=C/C(C)C(=O)C2(OC(C)=O)CC(C)C(OC(=O)c3ccccc3)C12 (centres undefined)	-16.3	–
O=S(=O)(c1ccc(S(=O)(=O)n2cnc3ccccc32)cc1)N1CCCCCC1	-4.79	–

SMILES	max response [%]	Potency
O=C(c1cn(Cc2cncn2Cc2ccc(Br)cc2)cc1-c1cccc2ccccc12)N1CCOCC1	–	7.31 µM (active)
Cc1nc(C)c(-c2ccc(C3CCC(CC(=O)O)CC3)cc2)nc1C(N)=O (centres undefined)	2.81	–
COC(C(=O)N1Cc2[nH]nc(NC(=O)c3ccc(N4CCN(C)CC4)cc3)c2C1)c1ccccc1 (centres undefined)	–	4.11 µM (active)
CC(C)C(=O)OC[C@H]1O[C@H](O[C@H]2O[C@H](CO)[C@@H](O)[C@H](O)[C@H]2O)[C@H](O)[C@@H](O)[C@@H]1O	-1.4	–
CC(C)=CCC[C@](C)(O[C@@H]1O[C@H](CO)[C@@H](O)[C@H](O)[C@H]1O)[C@H]1CC[C@]2(C)[C@@H]1[C@H](O)CC1[C@@]3(C)CC[C@H](O)C(C)(C)C3[C@@H](O[C@@H]3O[C@H](CO)[C@@H](O)[C@H](O)[C@H]3O)C[C@]12C (some centres undefined)	-17.5	–
CC(C)C(NC(=O)c1ccc2ccccc2n1)C(=O)NC(CC(=O)O)C(=O)COc1c(F)cccc1F (centres undefined)	-0.522	–
CSc1ccc(C(=O)N[C@@H]2CCCC[C@@H]2NC(=O)CNC(=O)c2cc(C(F)(F)F)ccc2NC(=O)NC(C)C)cc1	0.151	–
C=C[C@H]1C(O[C@@H]2O[C@H](CO)[C@@H](O)[C@H](O)[C@H]2O)OC=C2C(=O)N3CCc4c([nH]c5ccccc45)[C@H]3C[C@H]21 (some centres undefined)	2.76	–
CC(C)S(=O)(=O)NC[C@H](C)c1ccc(NC(=O)c2cc(F)cc(F)c2)cc1	3.47	–
O=C(CSc1nc2c(c(=O)n1-c1ccccc1)SCC2)Nc1ccc(-c2ccccc2)cn1	–	0.058 µM (active)
C=C(C)[C@@H]1CC[C@]2(C)CC[C@]3(C)[C@H](CC[C@@H]4[C@@]5(C)CC[C@@H](O)C(C)(C)[C@@H]5CC[C@]43C)[C@@H]12	1.04	–
COc1ccc(N2CCOCC2)c2sc(NC(=O)N3CCC(C)(O)CC3)nc12	-12	–
O=C(O)c1cn(C2CC2)c2cc(N3C[C@@H]4C[C@H]3CN4)c(F)cc2c1=O	-4.63	–
CC1=CC(=O)C(=C(C)C)CC2C1CCC2(C)O (centres undefined)	-2.64	–
C=CC(C)(O)CC/C=C(\C)C(=O)OC1C(O)C(CO)OC(OC(=O)C23CCC(C)(C)CC2C2=CCC4C5(C)CCC(OC6OC(COC7OCC(OC(C)=O)C(O)C7OC7OC(COC(C)=O)C(O)C(O)C7O)C(O)C(O)C6O)C(C)(C)C5CCC4(C)C2(C)C(O)C3O)C1OC1OCC(OC2OCC(O)C(OC3OCC(O)C(O)C3O)C2O)C(O)C1O (centres undefined)	-2.07	–
CS(=O)(=O)N(CC(=O)NCC1CC1)c1cc(C(F)(F)F)ccc1Cl	-6.39	–
CC(=O)OC1C(O)C2C(C)C3=CC(=O)OC3(O)CC2C2(C)CCCC(C)(CO)C12 (centres undefined)	0.673	–
O=C(O)/C=C/c1cc2c(cc1O[C@@H]1O[C@H](CO)[C@@H](O)[C@H](O)[C@H]1O)OCO2	4.44	–
CC1OC(OC2CCC3(C)C(CCC4(C)C3CC=C3C5CC(C)(C)CCC5(C(=O)OC5OC(CO)C(O)C(O)C5O)CCC34C(=O)O)C2(C)C)C(O)C(O)C1O (centres undefined)	-6.15	–
